Source: PubChem BioAssay
ERAP1 inh: human ERAP1 aminopeptidase inhibitors, primary screen, biochemical, single point, plate reader | Endoplasmic reticulum aminopeptidase 1 (Homo sapiens), Q9NZ08 | recombinant ERAP1, Leu-AMC fluorescence, 60 min | inhibition, % at 10.7 µM | 340,000 compounds, 0.15% hits;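 active means mean replicate inhibition of at least 30%, or all replicates individually reaching that 30% level; inactive means mean below 30% and not every replicate reaching it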;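 further: 0% = neutral control wells and 100% = L-leucinethiol positive control wells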
Target sequence (Q9NZ08 whole entry, looked up): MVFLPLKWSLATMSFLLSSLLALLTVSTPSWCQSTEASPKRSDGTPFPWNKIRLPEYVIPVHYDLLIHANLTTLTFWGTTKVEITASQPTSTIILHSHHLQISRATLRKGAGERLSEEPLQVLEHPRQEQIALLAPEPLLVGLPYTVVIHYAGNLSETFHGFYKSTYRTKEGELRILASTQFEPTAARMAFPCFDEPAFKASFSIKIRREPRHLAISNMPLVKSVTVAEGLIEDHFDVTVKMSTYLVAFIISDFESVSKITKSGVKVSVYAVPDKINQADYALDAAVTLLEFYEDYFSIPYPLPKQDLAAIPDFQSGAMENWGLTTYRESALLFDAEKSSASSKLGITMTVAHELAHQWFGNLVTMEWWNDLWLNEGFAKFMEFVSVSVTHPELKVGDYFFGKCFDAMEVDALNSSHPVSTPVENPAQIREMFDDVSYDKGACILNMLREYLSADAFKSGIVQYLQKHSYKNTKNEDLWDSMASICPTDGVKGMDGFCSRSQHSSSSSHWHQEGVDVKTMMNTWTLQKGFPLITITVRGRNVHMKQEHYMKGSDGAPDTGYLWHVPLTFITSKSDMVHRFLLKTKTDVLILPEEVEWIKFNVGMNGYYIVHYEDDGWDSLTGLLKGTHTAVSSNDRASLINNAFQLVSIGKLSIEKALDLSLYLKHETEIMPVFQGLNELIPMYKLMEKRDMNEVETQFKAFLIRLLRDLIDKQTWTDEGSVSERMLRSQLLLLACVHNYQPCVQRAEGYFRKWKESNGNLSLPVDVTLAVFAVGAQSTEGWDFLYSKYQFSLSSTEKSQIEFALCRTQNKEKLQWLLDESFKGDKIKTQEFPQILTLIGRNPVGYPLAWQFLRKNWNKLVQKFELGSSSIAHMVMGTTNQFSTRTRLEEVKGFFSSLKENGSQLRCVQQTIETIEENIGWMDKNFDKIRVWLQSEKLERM
CaV13 FRET inh: Disruptors of the CACNA1D IQ motif to Ca2+-dependent inactivation inhibitor domain association, primary screening, Förster resonance energy transfer in intact living …. HEK cells, CFP/YFP FRET ICDI-IQ, plate reader, 10 min; percent FRET-ratio fall versus neutral wells. inhibition, % at 12.3 µM. 340,000 compounds, 0.098% hits. AID 743397;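 active means mean replicate inhibition of at least 30% and at least 1% of replicates passing that level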;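 further: 0% = median of the neutral control wells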
GSIS activator: GLuc luminescence reporter in INS-1E cells, primary screen for activators of glucose-dependent secretion of insulin; INS-1E GLuc reporter insulin secretion, 2-3 h; activation, % at 16.6 µM; 370,000 compounds, 0.61% hits;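 active means lowest replicate activation of at least 40%, so every replicate reaches that level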;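 further: 0% = median of neutral control wells and 100% = median of IBMX positive control wells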
PGC1a acetyl inh: inhibitors of PGC1a acetylation signal, primary screen, cell-based, U2OS, AlphaScreen, inhibitor mode. AlphaScreen anti-acetyl-lysine; with virally co-expressed GCN5 acetyltransferase. 350,000 compounds, 0.17% hits. inhibition, % at 15.6 µM;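 active means every replicate shows inhibition of at least 40%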;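 further: 0% = neutral control wells and 100% = positive control wells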
DENV2 CPE rescue: inhibitors of DENV2 cytopathic effect, primary screen, cell-based, plate reader, single concentration; DENV2-infected cells, cytopathic effect rescue; CPE inhibition, % at 9.99 µM; 350,000 compounds, 1.7% hits; in the data active means CPE inhibition above about 20%, passing the limit was not always enough; tested in BHK-21 cells;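 further: 0% = median of neutral control wells and 100% = median of positive control wells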
rRNA inh HTS: reduced GFP signal of wild-type E. coli, primary screen, bacterial rRNA inhibitor project, GFP/RFP fluorescence, OD600, single point. E. coli WT GFP vs humanized-ribosome RFP mutants, 24 h; hits give low values; DMSO median 0, no signal -100. GFP signal change (wild-type ribosome), % (no concentration beside the values). 350,000 compounds, 1.6% hits. AID 720706, 2013;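 active means significant combined selectivity score with lowered wild-type GFP, culture density cut under 30%, mutant RFP and density less affected; inactive means any of these conditions unmet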
Numbers without * were called inactive; ? = inconclusive; . = no result given; ! = not confirmed by another sample. Sampled rows, rich in hits. Any-hit rate of the full collection: about 3.2%.

SMILES	ERAP1 inh	CaV13 FRET inh	GSIS activator	PGC1a acetyl inh	DENV2 CPE rescue	rRNA inh HTS
COc1ccc(CCN(C)Cc2c(O)ccc3cc(Br)ccc23)cc1OC	-3.3	-18.0	7.0	9.6	?	-26.9*
O=c1[nH]nc(-c2ccc(NCCO)c([N+](=O)[O-])c2)c2ccccc12	-4.3	-13.9	34.3	12.1	14.9	2.0
COCC(=O)Nc1ccc2c(c1)OC[C@@H](C)N(C(=O)COC)C[C@@H](C)[C@@H](OC)CN(C)C2=O	1.6	.	-7.2	5.0	-0.5	2.7
COc1ccc(CN(C)C[C@@H]2OCCCC[C@H](C)Oc3ccc(NC(=O)CCC(F)(F)F)cc3C(=O)N([C@H](C)CO)C[C@H]2C)cc1	-0.9	.	1.4	6.3	61.7*	1.3
COc1ccccc1CNC(=O)C[C@@H]1CC[C@@H](NC(=O)CN(C)C)[C@H](CO)O1	1.4	.	-3.6	5.6	-2.2	0.6
Cc1noc(C)c1NC(=O)Nc1ccc2c(c1)C(=O)N([C@@H](C)CO)C[C@@H](C)[C@H](CN(C)C(=O)Nc1c(C)noc1C)OCCCC[C@@H](C)O2	-4.8	.	2.0	-3.0	30.5*	2.9
Cc1cccc(NC(=O)Nc2ccc3c(c2)C(=O)N(C)[C@@H]2CC[C@@H](CC(=O)O)O[C@H]2CO3)c1	-6.0	.	3.9	-1.0	71.9*	5.4
O=C(C1CC1)N1C[C@@H]2N[C@H](C1)C2c1ccc(/C=C/c2ccccc2)cc1 (stereo not given in full)	.	.	1.3	-17.0	-3.7	-4.5
Cc1ccc(-c2ccc([C@H]3[C@@H](CO)N4CCCCN(C)C[C@H]34)cc2)cc1	2.4	.	9.5	-9.0	27.0*	-0.3
CC(=O)n1cc([C@@H]2C=C(C(=O)O)O[C@H](OCc3ccc(CO)cc3)C2)c2ccccc21	-1.5	-11.0	1.4	11.7	28.5*!	0.5
C[C@H]1CN([C@@H](C)CO)S(=O)(=O)c2ccc(-c3cccc(F)c3)cc2O[C@@H]1CN(C)S(=O)(=O)c1ccccc1	-2.2	.	-3.0	-5.0	-10.5	-1.8
O=C(c1ccccc1)N1CC(=O)N2[C@H](C1)[C@H](c1ccc(C#CCC3CCCC3)cc1)[C@@H]2CO	-0.7	.	-5.7	-7.6	-2.5	-15.9
COc1cc(-c2cnc3c(NC=O)cc(-c4ccccc4)cn23)cc(OC)c1OC	0.0	-12.0	3.9	-105.1	12.8	5.2
CCCCS(=O)(=O)/C=C\C=C/S(=O)(=O)CCCC	.	.	.	97.0*	.	.
O=C(COc1ccc2c(c1)OCO2)Nc1ccc2c(c1)oc1ccccc12	.	-4.9	80.8*	6.5	.	.
N#Cc1cnn2c(C(F)(F)F)cc(-c3ccccc3)nc12	-1.9	-8.8	44.1*	.	0.6	9.4
COc1cc2[nH]c(=S)nc(NCc3ccccc3)c2cc1OC	-1.0	-20.2	-0.3	-5.1	-5.7	-15.9*
C[C@H](CO)N1C[C@H](C)[C@H](CN(C)S(=O)(=O)c2ccccc2F)Oc2ncc(C#Cc3cccnc3)cc2C1=O	1.5	.	-2.1	6.2	-5.1	-2.6
CO[C@@H]1CN(C)C(=O)c2cc(NC(=O)c3ccccc3F)ccc2OC[C@H](C)N(CC2CCOCC2)C[C@@H]1C	-0.1	.	6.5	10.0	-2.8	0.7
C[C@@H]1CN([C@H](C)CO)S(=O)(=O)c2ccc(C#CC(C)(C)O)cc2O[C@@H]1CN(C)C(=O)C1CCCCC1	-1.1	.	2.1	-2.2	20.4*	0.4
Cc1cc(NC(=O)COC(=O)c2ccccc2S(=O)(=O)N(C)c2ccccc2)no1	0.9	-7.0	-11.6	-7.8	-4.9	-32.6*
O=C(N/N=C/c1cccs1)c1cc(-c2ccc(Cl)s2)[nH]n1	-2.0	-3.1	-2.5	13.1	-4.3	-21.6*
